In publication PMC5540273 (PLoS ONE, 2017):

How the values were obtained:
Conditions in all cases: concentration: 1 μM, replicates: in singlicate; n = 1
[1] = test system: MAP3K15
[2] = test system: MAP3K1
[3] = test system: MAP3K2
[4] = test system: MAP3K3
[5] = test system: MAP3K4
[6] = test system: MAP4K2
[7] = test system: MAP4K3
[8] = test system: MAP4K4
[9] = test system: MAP4K5
[10] = test system: MAPKAPK2
[11] = test system: MAPKAPK5
[12] = test system: MARK1
[13] = test system: MARK2
[14] = test system: MARK3
[15] = test system: MARK4
[16] = test system: MAST1
[17] = test system: T1, MEK1
T1 construct: gene MAP2K1

[18] = test system: T2, MEK2
T2 construct: gene MAP2K2

[19] = test system: T3, MEK3
T3 construct: gene MAP2K3

[20] = test system: T4, MEK4
T4 construct: gene MAP2K4
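Further: KINOMEscan kinase panel screen.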

O=C(NC1CCN(c2ccnc(Nc3ccc(F)cc3)n2)C1)c1cc2ccccc2s1 (centres unmarked) [GSK1379716]
%Inh [1]: 0%
%Inh [2]: 16%
%Inh [3]: 12%
%Inh [4]: 0%
%Inh [5]: 0%
%Inh [6]: 0%
%Inh [7]: 0%
%Inh [8]: 0%
%Inh [9]: 0%
%Inh [10]: 32%
%Inh [11]: 0%
%Inh [12]: 0%
%Inh [13]: 0%
%Inh [14]: 0%
%Inh [15]: 10%
%Inh [16]: 0%
%Inh [17]: 0%
%Inh [18]: 4%
%Inh [19]: 0%
%Inh [20]: 20%

Oc1cc(Nc2ccnc3cc(I)ccc23)ccc1F [GW552771]
%Inh [1]: 11%
%Inh [2]: 7%
%Inh [3]: 9%
%Inh [4]: 0%
%Inh [5]: 0%
%Inh [6]: 0%
%Inh [7]: 0%
%Inh [8]: 67%
%Inh [9]: 100%
%Inh [10]: 24%
%Inh [11]: 0%
%Inh [12]: 0%
%Inh [13]: 0%
%Inh [14]: 0%
%Inh [15]: 5%
%Inh [16]: 20%
%Inh [17]: 0%
%Inh [18]: 0%
%Inh [19]: 11%
%Inh [20]: 34%

Cl.NC(=O)c1cccc(Nc2nccc(Nc3ccc(Oc4c(Cl)cccc4Cl)c(Cl)c3)n2)c1 [GW659009]
%Inh [1]: 18%
%Inh [2]: 0%
%Inh [3]: 0%
%Inh [4]: 3%
%Inh [5]: 0%
%Inh [6]: 10%
%Inh [7]: 0%
%Inh [8]: 0%
%Inh [9]: 0%
%Inh [10]: 0%
%Inh [11]: 0%
%Inh [12]: 0%
%Inh [13]: 0%
%Inh [14]: 7%
%Inh [15]: 0%
%Inh [16]: 0%
%Inh [17]: 0%
%Inh [18]: 0%
%Inh [19]: 0%
%Inh [20]: 30%

O=c1[nH]cc(-c2ccc(N3CCOCC3)cc2)c2sc(-c3cn[nH]c3)cc12 [GSK2276055]
%Inh [1]: 0%
%Inh [2]: 16%
%Inh [3]: 12%
%Inh [4]: 0%
%Inh [5]: 21%
%Inh [6]: 27%
%Inh [7]: 0%
%Inh [8]: 1%
%Inh [9]: 2%
%Inh [10]: 0%
%Inh [11]: 2%
%Inh [12]: 0%
%Inh [13]: 0%
%Inh [14]: 0%
%Inh [15]: 0%
%Inh [16]: 0%
%Inh [17]: 0%
%Inh [18]: 9%
%Inh [19]: 17%
%Inh [20]: 5%

O=C(Nc1cccc(-c2nn3ccccc3c2-c2ccnc(Nc3cccc(F)c3)n2)c1)c1c(F)ccc(F)c1Cl [GSK357952]
%Inh [1]: 66%
%Inh [2]: 0%
%Inh [3]: 20%
%Inh [4]: 7%
%Inh [5]: 24%
%Inh [6]: 0%
%Inh [7]: 1%
%Inh [8]: 28%
%Inh [9]: 51%
%Inh [10]: 14%
%Inh [11]: 0%
%Inh [12]: 0%
%Inh [13]: 3%
%Inh [14]: 3%
%Inh [15]: 0%
%Inh [16]: 0%
%Inh [17]: 0%
%Inh [18]: 15%
%Inh [19]: 0%
%Inh [20]: 25%

CN1CCN(CCCNc2nccc(-c3c(-c4ccc(F)cc4)nn4cc(C(F)(F)F)ccc34)n2)CC1 [GW621581]
%Inh [1]: 4%
%Inh [2]: 4%
%Inh [3]: 0%
%Inh [4]: 0%
%Inh [5]: 0%
%Inh [6]: 0%
%Inh [7]: 30%
%Inh [8]: 33%
%Inh [9]: 0%
%Inh [10]: 5%
%Inh [11]: 0%
%Inh [12]: 7%
%Inh [13]: 0%
%Inh [14]: 16%
%Inh [15]: 16%
%Inh [16]: 0%
%Inh [17]: 0%
%Inh [18]: 0%
%Inh [19]: 0%
%Inh [20]: 10%

O=C(Nc1cccc(-c2nn3ccccc3c2-c2ccnc(Nc3cccc(C(F)(F)F)c3)n2)c1)c1c(F)cccc1F [GSK292658]
%Inh [1]: 26%
%Inh [2]: 11%
%Inh [3]: 0%
%Inh [4]: 2%
%Inh [5]: 6%
%Inh [6]: 6%
%Inh [7]: 0%
%Inh [8]: 1%
%Inh [9]: 15%
%Inh [10]: 21%
%Inh [11]: 0%
%Inh [12]: 0%
%Inh [13]: 0%
%Inh [14]: 3%
%Inh [15]: 0%
%Inh [16]: 0%
%Inh [17]: 3%
%Inh [18]: 0%
%Inh [19]: 0%
%Inh [20]: 17%

CCS(=O)(=O)c1ccc(OC)c(Nc2nccc(-c3c(-c4cccc(NC(=O)c5c(F)cccc5F)c4)nn4ncccc34)n2)c1 [GSK326180]
%Inh [1]: 0%
%Inh [2]: 10%
%Inh [3]: 6%
%Inh [4]: 0%
%Inh [5]: 7%
%Inh [6]: 0%
%Inh [7]: 22%
%Inh [8]: 3%
%Inh [9]: 0%
%Inh [10]: 34%
%Inh [11]: 0%
%Inh [12]: 6%
%Inh [13]: 22%
%Inh [14]: 0%
%Inh [15]: 9%
%Inh [16]: 0%
%Inh [17]: 31%
%Inh [18]: 18%
%Inh [19]: 2%
%Inh [20]: 25%

COc1cccc(C(=O)Nc2cccc(Oc3ccc4nc(NC(=O)C5CC5)cn4n3)c2)c1
%Inh [1]: 0%
%Inh [2]: 9%
%Inh [3]: 0%
%Inh [4]: 24%
%Inh [5]: 10%
%Inh [6]: 0%
%Inh [7]: 69%
%Inh [8]: 48%
%Inh [9]: 49%
%Inh [10]: 0%
%Inh [11]: 0%
%Inh [12]: 17%
%Inh [13]: 0%
%Inh [14]: 0%
%Inh [15]: 10%
%Inh [16]: 0%
%Inh [17]: 28%
%Inh [18]: 43%
%Inh [19]: 15%
%Inh [20]: 0%

CC(C)(C)c1ccc2nccc(Nc3cccc(O)c3)c2c1 [GW856795]
%Inh [1]: 0%
%Inh [2]: 0%
%Inh [3]: 0%
%Inh [4]: 0%
%Inh [5]: 0%
%Inh [6]: 100%
%Inh [7]: 0%
%Inh [8]: 23%
%Inh [9]: 29%
%Inh [10]: 11%
%Inh [11]: 0%
%Inh [12]: 9%
%Inh [13]: 2%
%Inh [14]: 27%
%Inh [15]: 21%
%Inh [16]: 22%
%Inh [17]: 46%
%Inh [18]: 44%
%Inh [19]: 49%
%Inh [20]: 0%
